Measurements as given in PubChem BioAssay (EPA / NIEHS).
Results filed as inconclusive are left out. Active and inactive are the calls of the source. The calls were made as follows, unless noted: active = hit-call score of the fitted dose curve at least 0.9, where 1 is the maximum; inactive = score below 0.9.

How the values were obtained:
[1] = biological target: Oxysterols receptor LXR-beta (Homo sapiens) (UniProt P55055); test: ATG_LXRb_TRANS: Attagene TRANS-FACTORIAL HepG2 Assay for human Liver X Receptor beta (LXRb) (AID 2282981; active = hit-call score of the fitted dose curve at least 0.9, where 1 is the maximum); settings: HepG2 Attagene TRANS GAL4-LXRb reporter, mRNA
Procedure, shortened: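 Multiplexed reporter assay, HepG2, 24 h dosing. Fluorescence of labelled RT-PCR products after capillary electrophoresis gives transcript level; positive fitting direction relative to DMSO.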

[2] = ATG_M_06_TRANS: Attagene TRANS-FACTORIAL HepG2 Assay for M06 Transcription Factor (Internal Marker) (AID 2282983; active = hit-call score of the fitted dose curve at least 0.9, where 1 is the maximum); settings: HepG2 Attagene TRANS M06 internal marker reporter
Procedure, shortened: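 Background-control reporter readout: after 24 h chemical exposure of transiently transfected HepG2 (GAL4-UAS reporter units), mRNA quantified by RT-PCR with fluorescent labeling and capillary electrophoresis. Gain-of-signal fitting against DMSO baseline.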

[3] = ATG_M_32_TRANS: Attagene TRANS-FACTORIAL HepG2 Assay for M32 Transcription Factor (Internal Marker) (AID 2282984; active = hit-call score of the fitted dose curve at least 0.9, where 1 is the maximum;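 also: transcript level of a background control reporter unit measured by RT-PCR and capillary electrophoresis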); settings: HepG2 Attagene TRANS M32 internal marker reporter
Procedure, shortened: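 Internal-marker readout from a multiplexed transcription reporter panel. HepG2 cells were transfected with GAL4-UAS reporter units, treated 24 hours, and reporter transcript levels determined by fluorescence after RT-PCR and capillary separation.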

[4] = biological target: Transcriptional activator Myb (Homo sapiens) (UniProt P10242); test: ATG_Myb_CIS: Attagene CIS-FACTORIAL HepG2 Assay for human Myeloblastosis (Myb) Proto-Oncogene Transcription Factor (AID 2282986); settings: HepG2 Attagene CIS-FACTORIAL Myb reporter transcription; actives raise or lower the signal
Procedure, shortened: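 After 24 h of compound dosing, total RNA from transfected HepG2 cells is reverse-transcribed and the reporter sequences amplified, labeled and separated by capillary electrophoresis. Values come from bidirectional fitting against DMSO.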

[5] = biological target: Nuclear respiratory factor 1 (Homo sapiens) (UniProt Q16656); test: ATG_NRF1_CIS: Attagene CIS-FACTORIAL HepG2 Assay for human Nuclear Respiratory Factor 1 (NRF1) Orphan Gene (AID 2282987); settings: HepG2 NRF1 cis-element reporter, Attagene multiplex; actives raise or lower the signal
Procedure, shortened: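 Measured: fluorescent reporter-specific RT-PCR products from transfected HepG2 cells, separated by capillary electrophoresis. Exposure lasted 24 h. Analysis used bidirectional curve fitting with DMSO as negative control.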

[6] = ATG_NFI_CIS: Attagene CIS-FACTORIAL HepG2 Assay for human Nuclear Factor I (NFI) (AID 2282989); settings: HepG2 cis-regulatory reporter, NFI response element transcription; actives raise or lower the signal
Procedure, shortened: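 HepG2 cells transiently transfected with cis-element-driven multiplexed reporter transcription units, dosed for 24 h. Reporter mRNA quantified by RT-PCR, fluorescent labelling, HpaI digestion and capillary electrophoresis; bidirectional fit versus DMSO baseline.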

[7] = biological target: Myc proto-oncogene protein (Homo sapiens) (UniProt P01106); test: ATG_Myc_CIS: Attagene CIS-FACTORIAL HepG2 Assay for human Myelocytomatosis (Myc) Proto-Oncogene Transcription Factor (AID 2282990); settings: HepG2, Attagene cis-reporter transcription factor activity; actives raise or lower the signal
Procedure, shortened: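 Fluorescence intensity of reporter-specific cDNA fragments, separated by capillary electrophoresis, gives the signal. Transfected HepG2 cells carrying cis-promoter reporter constructs are incubated with compound for 24 h; DMSO serves as baseline.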

[8] = ATG_NRF2_ARE_CIS: Attagene CIS-FACTORIAL HepG2 Assay for human Nuclear Factor Erythroid 2 Related Factor 2 (NFR2) response to Antioxidant Response Elements (ARE) (AID 2282992); settings: HepG2 Attagene ARE/NRF2 reporter, transcription factor activity; actives raise or lower the signal
Procedure, shortened: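 Readout: reporter mRNA quantified by RT-PCR plus FAM-labelled primer extension, HpaI digestion and capillary electrophoresis, 24 h after dosing transfected HepG2 cells. Gain or loss of signal is fitted bidirectionally against DMSO baseline.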

[9] = ATG_Oct_MLP_CIS: Attagene CIS-FACTORIAL HepG2 Assay for human Octamer-Binding Transcription Factor (Oct) (AID 2282993); settings: HepG2 Attagene cis-factorial Oct reporter, mRNA; actives raise or lower the signal
Procedure, shortened: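 HepG2 cells transiently transfected with cis-promoter-driven multiplexed reporter transcription units, dosed for 24 h. Reporter mRNA quantified by RT-PCR, fluorescent labelling, HpaI digestion and capillary electrophoresis; bidirectional fits versus DMSO baseline.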

[10] = biological target: Cellular tumor antigen p53 (Homo sapiens) (UniProt P04637); test: ATG_p53_CIS: Attagene CIS-FACTORIAL HepG2 Assay for human p53 Transcription Factor (AID 2282994); settings: HepG2 p53 cis-element reporter, Attagene mRNA; actives raise or lower the signal
Procedure, shortened: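 Read-out: reporter mRNA by RT-PCR plus capillary electrophoresis with fluorescence detection. Human HepG2 liver cells carried transfected multi-reporter cis-element constructs, dosed 24 h. Gain or loss of signal fitted bidirectionally against DMSO control.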

[11] = biological target: Nuclear receptor subfamily 4 group A member 2 (Homo sapiens) (UniProt P43354); test: ATG_NURR1_TRANS: Attagene TRANS-FACTORIAL HepG2 Assay for human Nuclear Receptor Related Protein 1 (NURR1) (AID 2282985; active = hit-call score of the fitted dose curve at least 0.9, where 1 is the maximum); settings: HepG2 Attagene TRANS reporter, mRNA readout
Procedure, shortened: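 Endpoint: reporter mRNA increase relative to DMSO. HepG2 cells transfected with reporter units, treated 24 h; RNA processed by RT-PCR, labelling, HpaI digestion and capillary electrophoresis.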

[12] = ATG_NF_kB_CIS: Attagene CIS-FACTORIAL HepG2 Assay for human Nuclear Factor Kappa B (NF-kB) (AID 2282991); settings: HepG2 Attagene cis-factorial NF-kB reporter mRNA; actives raise or lower the signal
Procedure, shortened: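 Fluorescence of labelled RT-PCR products separated by capillary electrophoresis gives reporter mRNA levels from transfected HepG2 cells exposed 24 h; values are fitted in both directions relative to DMSO.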

[13] = biological target: Hepatocyte nuclear factor 4-alpha (Homo sapiens) (UniProt P41235); test: ATG_HNF4a_TRANS: Attagene TRANS-FACTORIAL HepG2 Assay for human Hepatocyte Nuclear Factor 4 alpha (HNF4a) (AID 2282982; active = hit-call score of the fitted dose curve at least 0.9, where 1 is the maximum); settings: HepG2 HNF4a transactivation reporter, mRNA readout
Procedure, shortened: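 Endpoint reflects transcriptional activation of a GAL4-UAS reporter by an HNF4a-GAL4 chimera in transfected HepG2 cells, 24 h post-dosing. Fluorescence from RT-PCR products separated by capillary electrophoresis; DMSO baseline.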

Measured: AC50

Chain of Cellular tumor antigen p53 (Homo sapiens) (P04637 whole entry, looked up): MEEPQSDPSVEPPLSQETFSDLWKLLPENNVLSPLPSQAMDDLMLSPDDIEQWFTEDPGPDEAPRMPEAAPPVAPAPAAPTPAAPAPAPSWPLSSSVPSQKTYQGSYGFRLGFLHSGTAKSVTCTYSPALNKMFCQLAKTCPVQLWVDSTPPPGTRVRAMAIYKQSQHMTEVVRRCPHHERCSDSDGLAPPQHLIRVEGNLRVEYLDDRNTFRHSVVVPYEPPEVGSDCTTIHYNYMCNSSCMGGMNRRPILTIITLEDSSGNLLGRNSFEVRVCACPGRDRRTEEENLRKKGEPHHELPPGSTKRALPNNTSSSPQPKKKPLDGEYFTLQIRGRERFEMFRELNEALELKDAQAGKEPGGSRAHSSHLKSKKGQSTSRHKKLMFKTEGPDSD
Chain of Transcriptional activator Myb (Homo sapiens) (P10242 whole entry, looked up): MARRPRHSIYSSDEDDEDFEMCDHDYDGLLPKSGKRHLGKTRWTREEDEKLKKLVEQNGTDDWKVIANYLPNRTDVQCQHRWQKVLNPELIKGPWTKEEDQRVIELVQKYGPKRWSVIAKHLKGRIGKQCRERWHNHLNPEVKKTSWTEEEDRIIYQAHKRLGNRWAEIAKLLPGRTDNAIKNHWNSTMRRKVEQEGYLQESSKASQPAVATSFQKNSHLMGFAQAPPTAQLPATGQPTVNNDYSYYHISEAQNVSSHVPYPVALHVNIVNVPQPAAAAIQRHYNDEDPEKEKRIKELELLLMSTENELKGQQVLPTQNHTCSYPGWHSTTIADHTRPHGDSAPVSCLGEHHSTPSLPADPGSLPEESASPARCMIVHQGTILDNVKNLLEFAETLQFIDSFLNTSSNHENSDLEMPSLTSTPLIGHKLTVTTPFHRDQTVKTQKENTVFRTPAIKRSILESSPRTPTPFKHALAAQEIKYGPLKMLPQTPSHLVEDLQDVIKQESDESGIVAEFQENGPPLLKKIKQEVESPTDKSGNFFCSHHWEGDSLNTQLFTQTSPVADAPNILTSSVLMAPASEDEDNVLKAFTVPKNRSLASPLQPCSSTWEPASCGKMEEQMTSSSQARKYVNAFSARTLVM
Chain of Oxysterols receptor LXR-beta (Homo sapiens) (P55055 whole entry, looked up, the tested form may be a part): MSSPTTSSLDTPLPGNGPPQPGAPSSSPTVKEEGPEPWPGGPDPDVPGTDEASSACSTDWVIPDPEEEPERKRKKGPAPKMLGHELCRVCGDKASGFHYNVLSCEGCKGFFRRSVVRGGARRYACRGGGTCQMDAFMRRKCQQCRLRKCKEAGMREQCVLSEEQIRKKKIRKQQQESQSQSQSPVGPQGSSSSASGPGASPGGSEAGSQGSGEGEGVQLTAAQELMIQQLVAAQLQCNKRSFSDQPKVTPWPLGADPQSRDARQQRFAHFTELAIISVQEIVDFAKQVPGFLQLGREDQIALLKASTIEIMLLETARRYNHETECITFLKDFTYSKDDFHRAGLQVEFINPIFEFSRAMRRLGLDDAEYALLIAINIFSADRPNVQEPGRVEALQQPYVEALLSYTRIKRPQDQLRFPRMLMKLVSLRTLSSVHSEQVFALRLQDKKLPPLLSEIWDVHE
Chain of Nuclear receptor subfamily 4 group A member 2 (Homo sapiens) (P43354 whole entry, looked up): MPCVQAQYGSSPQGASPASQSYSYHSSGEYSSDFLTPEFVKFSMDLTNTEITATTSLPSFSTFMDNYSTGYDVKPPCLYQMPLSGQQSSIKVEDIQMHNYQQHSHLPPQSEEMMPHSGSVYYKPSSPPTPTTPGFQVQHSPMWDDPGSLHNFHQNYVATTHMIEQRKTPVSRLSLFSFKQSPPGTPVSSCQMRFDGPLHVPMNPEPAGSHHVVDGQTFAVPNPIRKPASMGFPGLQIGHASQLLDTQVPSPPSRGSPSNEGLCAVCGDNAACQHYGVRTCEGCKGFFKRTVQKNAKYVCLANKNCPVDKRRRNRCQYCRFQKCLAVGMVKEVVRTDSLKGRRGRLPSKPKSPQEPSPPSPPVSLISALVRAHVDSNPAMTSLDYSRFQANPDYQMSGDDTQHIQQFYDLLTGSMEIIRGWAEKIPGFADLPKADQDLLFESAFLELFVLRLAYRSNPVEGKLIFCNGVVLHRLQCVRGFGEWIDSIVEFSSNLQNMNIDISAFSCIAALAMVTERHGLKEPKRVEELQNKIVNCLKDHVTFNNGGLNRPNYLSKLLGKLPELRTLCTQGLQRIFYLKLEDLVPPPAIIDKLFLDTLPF
Chain of Myc proto-oncogene protein (Homo sapiens) (P01106 whole entry, looked up, the tested form may be a part): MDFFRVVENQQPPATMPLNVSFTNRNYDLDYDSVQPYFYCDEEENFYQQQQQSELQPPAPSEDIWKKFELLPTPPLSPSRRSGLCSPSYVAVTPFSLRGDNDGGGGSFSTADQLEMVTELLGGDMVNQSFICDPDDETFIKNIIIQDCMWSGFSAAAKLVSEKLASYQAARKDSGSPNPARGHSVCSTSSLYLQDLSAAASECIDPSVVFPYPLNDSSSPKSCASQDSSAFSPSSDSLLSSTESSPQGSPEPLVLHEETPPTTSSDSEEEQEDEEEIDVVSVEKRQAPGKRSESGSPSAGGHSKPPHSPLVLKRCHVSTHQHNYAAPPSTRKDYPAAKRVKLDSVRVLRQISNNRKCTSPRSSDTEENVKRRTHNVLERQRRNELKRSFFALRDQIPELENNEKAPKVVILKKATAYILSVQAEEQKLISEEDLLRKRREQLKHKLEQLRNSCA
Chain of Nuclear respiratory factor 1 (Homo sapiens) (Q16656 whole entry, looked up): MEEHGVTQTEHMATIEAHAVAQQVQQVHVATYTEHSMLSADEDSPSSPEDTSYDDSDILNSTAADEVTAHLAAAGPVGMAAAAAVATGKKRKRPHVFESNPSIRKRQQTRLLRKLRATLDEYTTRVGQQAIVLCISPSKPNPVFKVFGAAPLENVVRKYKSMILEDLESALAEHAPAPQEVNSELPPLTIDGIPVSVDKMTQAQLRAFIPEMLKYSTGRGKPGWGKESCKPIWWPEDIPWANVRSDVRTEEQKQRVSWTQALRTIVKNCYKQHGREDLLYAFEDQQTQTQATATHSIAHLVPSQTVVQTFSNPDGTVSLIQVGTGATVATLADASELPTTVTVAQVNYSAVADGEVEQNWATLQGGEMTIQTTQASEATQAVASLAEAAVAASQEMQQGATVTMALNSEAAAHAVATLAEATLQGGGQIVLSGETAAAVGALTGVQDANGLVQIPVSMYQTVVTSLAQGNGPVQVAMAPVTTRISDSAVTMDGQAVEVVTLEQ
Chain of Hepatocyte nuclear factor 4-alpha (Homo sapiens) (P41235 whole entry, looked up, the tested form may be a part): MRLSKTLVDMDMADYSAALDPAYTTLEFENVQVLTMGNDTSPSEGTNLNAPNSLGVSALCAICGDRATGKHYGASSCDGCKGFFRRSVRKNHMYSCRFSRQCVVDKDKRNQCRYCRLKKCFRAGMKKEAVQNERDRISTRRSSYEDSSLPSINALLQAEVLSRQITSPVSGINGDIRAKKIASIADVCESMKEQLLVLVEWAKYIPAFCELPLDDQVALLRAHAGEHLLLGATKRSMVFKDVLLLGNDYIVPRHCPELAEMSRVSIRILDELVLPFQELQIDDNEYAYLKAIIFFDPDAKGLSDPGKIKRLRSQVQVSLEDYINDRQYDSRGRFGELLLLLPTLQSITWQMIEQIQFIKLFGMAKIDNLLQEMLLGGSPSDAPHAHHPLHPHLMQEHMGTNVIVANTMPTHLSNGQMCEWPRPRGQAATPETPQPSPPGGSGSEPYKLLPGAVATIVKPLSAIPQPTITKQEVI

COC(=O)c1c(C)cc(O)c(C)c1O
not listed: [11] | [12] | [13]
inactive: all other assays above

OCCN(CCO)c1ccccc1
not listed: [3] | [13]
inactive: all other assays above

Nc1ncn([C@@H]2O[C@H](CO)[C@@H](O)[C@H]2O)c(=O)n1
active: [10] 2.1 µM
not listed: [2] | [9] | [13]
inactive: all other assays above

O=CN1CCCCC1
not listed: [2] | [8] | [12] | [13]
inactive: all other assays above

C=C(C)[C@H]1CC=C(C)CC1
not listed: [3] | [5] | [8] | [12] | [13]
inactive: all other assays above

Cc1cccc(OCCOc2cccc(C)c2)c1
active: [8] 26.7 µM
not listed: [2] | [11] | [12] | [13]
inactive: all other assays above

C=CC(=O)OCCOC1C2CCC1C1CC=CC12 (stereo unspecified)
not listed: [2] | [3] | [13]
inactive: all other assays above

C[Si](C)O[Si](C)(C)O[Si](C)(C)O[Si](C)C
not listed: [12] | [13]
inactive: all other assays above

Cn1c([N+](=O)[O-])cnc1COC(N)=O
not listed: [2] | [3] | [13]
inactive: all other assays above

COc1ccc(NC(C)=O)cc1N
not listed: [3] | [5] | [10] | [13]
inactive: all other assays above

OC1CCCC1
not listed: [9] | [10] | [13]
inactive: all other assays above

CC(C)(C)c1n[nH]c(=O)n(N)c1=O
not listed: [3] | [5] | [11]
inactive: all other assays above

CC(=O)c1ccc2c(c1)CCCC2
not listed: [2] | [8] | [11] | [13]
inactive: all other assays above
